Results reported in the supplement of paper PMC11732987, “Enantioselective OTUD7B fragment discovery through chemoproteomics screening and high-throughput optimisation” (Communications Chemistry, 2025).

Experiments:
Assay in all cases: log2 ratio of Biotin-Ahx-Ub-VS probe labelling (fragment/DMSO); higher = less target engagement (more negative = stronger competition), active = hit call of the paper (q ≤ 0.05, log2 ratio ≤ -1)
Settings in all cases: compound concentration: 200 uM; treatment time: 3 h
OTUD6B = molecular target: T1, OTUD6B (UniProt Q8N6M0)
T1 sequence (whole entry): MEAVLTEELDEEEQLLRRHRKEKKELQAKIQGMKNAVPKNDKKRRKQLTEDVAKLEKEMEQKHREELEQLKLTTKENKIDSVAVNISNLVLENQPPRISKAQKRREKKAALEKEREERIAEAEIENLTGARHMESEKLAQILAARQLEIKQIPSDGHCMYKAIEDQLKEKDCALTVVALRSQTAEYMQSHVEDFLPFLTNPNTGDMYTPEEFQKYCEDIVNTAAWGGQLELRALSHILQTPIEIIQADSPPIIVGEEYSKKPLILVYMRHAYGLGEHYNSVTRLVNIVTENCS
Outline: (§1)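 Labelled DUBs from HEK293T lysate were NeutrAvidin-enriched, digested with LysC and trypsin, and run by diaPASEF LC-MS/MS. Before that, each 495 µg sample in Tris/CHAPS/IGEPAL buffer with protease inhibitors was treated in triplicate with fragment at 200 µM or vehicle for 3 h, then with Biotin-Ahx-Ub-VS at 0.5 µM final for 1 h. Values are average log2 ratios of fragment over vehicle by unpaired t-test, based on global-median-normalised Spectronaut label-free quantities from proteins with ≥2 unique peptides.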

OTUD7B = molecular target: T2, OTUD7B (UniProt Q6GQQ9)
T2 sequence (whole entry): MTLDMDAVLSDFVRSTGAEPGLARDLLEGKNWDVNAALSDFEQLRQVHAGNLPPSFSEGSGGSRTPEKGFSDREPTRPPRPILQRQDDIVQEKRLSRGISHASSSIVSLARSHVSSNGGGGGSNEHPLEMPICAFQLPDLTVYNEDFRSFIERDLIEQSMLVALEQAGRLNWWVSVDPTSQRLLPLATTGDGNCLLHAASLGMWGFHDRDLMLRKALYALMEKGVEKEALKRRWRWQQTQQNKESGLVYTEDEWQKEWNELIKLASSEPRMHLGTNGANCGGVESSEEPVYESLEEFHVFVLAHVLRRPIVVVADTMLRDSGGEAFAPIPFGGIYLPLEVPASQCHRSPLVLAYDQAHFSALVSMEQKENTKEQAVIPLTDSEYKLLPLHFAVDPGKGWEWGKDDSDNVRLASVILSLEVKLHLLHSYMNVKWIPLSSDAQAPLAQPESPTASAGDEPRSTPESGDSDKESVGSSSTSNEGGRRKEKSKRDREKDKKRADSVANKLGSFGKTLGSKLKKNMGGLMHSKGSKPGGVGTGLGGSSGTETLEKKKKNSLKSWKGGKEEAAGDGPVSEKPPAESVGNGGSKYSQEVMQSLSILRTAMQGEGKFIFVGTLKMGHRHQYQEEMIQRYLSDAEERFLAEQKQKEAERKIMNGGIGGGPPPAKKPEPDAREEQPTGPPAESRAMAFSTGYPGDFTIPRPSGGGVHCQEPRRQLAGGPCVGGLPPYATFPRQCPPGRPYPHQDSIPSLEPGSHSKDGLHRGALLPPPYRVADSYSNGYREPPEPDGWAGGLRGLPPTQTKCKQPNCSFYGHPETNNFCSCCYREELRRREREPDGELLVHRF
Outline: as §1

PRPF8 = PRPF8 (UniProt Q6P2Q9)
Outline: as §1

PSMD7 = molecular target: T3, PSMD7 (UniProt P51665)
T3 sequence (whole entry): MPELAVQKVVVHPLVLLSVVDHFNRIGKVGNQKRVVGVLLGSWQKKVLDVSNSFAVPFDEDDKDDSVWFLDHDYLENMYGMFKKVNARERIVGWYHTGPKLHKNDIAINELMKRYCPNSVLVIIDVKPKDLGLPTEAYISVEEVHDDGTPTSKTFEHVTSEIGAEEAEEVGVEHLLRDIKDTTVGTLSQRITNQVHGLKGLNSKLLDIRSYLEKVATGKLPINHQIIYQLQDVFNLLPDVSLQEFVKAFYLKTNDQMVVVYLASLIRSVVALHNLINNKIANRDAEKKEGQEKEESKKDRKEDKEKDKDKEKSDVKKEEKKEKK
Outline: as §1

UCHL1 = UCHL1 (UniProt P09936)
UCHL1, sequence (P09936 whole entry, looked up): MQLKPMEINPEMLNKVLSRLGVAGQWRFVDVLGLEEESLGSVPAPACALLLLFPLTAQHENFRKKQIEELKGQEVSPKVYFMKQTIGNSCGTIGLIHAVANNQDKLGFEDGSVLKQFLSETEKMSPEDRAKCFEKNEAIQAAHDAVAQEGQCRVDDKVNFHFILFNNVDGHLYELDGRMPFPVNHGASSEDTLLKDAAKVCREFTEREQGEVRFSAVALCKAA
Outline: as §1

UCHL3 = molecular target: T4, UCHL3 (UniProt P15374)
T4 sequence (whole entry): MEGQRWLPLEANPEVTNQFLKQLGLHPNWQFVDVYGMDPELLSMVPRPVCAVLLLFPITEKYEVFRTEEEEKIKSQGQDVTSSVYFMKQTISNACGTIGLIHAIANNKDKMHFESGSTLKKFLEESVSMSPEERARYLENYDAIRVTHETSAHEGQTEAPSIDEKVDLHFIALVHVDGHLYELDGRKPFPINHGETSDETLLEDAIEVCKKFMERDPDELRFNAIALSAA
Outline: as §1

UCHL5 = molecular target: T5, UCHL5 (UniProt Q9Y5K5)
T5 sequence (whole entry): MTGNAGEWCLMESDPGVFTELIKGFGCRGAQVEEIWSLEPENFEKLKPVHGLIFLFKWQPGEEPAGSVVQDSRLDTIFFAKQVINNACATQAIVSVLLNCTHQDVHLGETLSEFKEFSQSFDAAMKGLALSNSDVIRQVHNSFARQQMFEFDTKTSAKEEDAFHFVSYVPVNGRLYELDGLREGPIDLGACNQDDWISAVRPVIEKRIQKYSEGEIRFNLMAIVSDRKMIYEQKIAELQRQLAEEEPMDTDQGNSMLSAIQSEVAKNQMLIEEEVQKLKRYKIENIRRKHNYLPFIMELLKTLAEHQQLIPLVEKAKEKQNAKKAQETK
Outline: as §1

USP10 = USP10 (UniProt Q14694)
USP10, sequence (Q14694 whole entry): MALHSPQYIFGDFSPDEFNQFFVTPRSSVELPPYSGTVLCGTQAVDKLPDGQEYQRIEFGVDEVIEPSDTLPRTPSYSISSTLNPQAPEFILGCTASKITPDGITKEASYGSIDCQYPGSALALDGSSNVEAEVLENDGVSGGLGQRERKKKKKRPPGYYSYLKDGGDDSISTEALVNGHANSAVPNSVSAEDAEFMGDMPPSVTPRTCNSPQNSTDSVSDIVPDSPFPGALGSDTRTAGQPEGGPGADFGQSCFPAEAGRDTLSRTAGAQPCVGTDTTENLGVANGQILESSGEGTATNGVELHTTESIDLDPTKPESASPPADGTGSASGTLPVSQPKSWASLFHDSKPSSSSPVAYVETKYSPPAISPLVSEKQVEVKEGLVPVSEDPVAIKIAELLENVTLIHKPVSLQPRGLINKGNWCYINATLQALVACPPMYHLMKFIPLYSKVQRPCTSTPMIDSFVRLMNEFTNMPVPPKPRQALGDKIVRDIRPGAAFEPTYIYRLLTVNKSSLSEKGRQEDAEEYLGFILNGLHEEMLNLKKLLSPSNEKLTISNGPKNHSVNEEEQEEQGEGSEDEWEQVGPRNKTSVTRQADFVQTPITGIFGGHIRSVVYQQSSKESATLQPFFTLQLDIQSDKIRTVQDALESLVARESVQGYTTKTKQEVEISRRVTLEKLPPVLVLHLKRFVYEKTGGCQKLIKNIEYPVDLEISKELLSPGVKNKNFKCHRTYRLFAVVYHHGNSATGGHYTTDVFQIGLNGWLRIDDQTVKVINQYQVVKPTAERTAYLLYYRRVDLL
Outline: as §1

USP15 = molecular target: T6, USP15 (UniProt Q9Y4E8)
T6 sequence (whole entry): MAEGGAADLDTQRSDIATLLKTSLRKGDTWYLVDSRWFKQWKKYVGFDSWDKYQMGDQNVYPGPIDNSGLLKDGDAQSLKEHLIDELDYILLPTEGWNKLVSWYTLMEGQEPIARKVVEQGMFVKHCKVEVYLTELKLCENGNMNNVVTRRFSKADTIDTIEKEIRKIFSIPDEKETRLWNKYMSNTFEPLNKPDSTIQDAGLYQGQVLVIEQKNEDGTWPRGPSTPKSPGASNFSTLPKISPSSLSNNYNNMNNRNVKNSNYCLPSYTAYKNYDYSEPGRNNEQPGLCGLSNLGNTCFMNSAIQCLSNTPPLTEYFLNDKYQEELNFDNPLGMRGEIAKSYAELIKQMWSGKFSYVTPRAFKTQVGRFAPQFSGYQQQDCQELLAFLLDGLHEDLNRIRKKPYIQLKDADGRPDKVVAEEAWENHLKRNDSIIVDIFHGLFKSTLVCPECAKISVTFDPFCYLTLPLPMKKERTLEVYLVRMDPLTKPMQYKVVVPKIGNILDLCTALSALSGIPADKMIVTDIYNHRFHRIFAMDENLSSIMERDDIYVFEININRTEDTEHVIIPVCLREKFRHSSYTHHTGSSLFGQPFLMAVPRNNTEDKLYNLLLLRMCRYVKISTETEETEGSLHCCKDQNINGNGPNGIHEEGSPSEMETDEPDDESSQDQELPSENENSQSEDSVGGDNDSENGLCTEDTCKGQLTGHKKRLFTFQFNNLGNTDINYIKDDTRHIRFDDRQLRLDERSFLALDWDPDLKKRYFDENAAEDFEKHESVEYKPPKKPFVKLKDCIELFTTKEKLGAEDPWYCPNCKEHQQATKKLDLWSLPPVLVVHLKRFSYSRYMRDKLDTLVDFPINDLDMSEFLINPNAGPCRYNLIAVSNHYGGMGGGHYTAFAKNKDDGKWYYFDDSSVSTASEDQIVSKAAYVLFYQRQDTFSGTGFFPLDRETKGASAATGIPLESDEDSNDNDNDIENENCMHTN
Outline: as §1

Measured: log2 ratio of Biotin-Ahx-Ub-VS probe labelling

Cl.Cn1nccc1C(NC(=O)CCl)c1ccccc1 (centres undefined)
inactive: OTUD6B -0.147 | OTUD7B -0.872 | PRPF8 0.0203 | PSMD7 -0.597 | UCHL3 0.209 | UCHL5 -0.353 | USP10 -0.0201 | USP15 -0.218
active: UCHL1 -1.03
